Each structure is given as a SMILES string. About 79,000 compounds went through this panel and 15% of them were active in at least one assay; those are over-represented in the sample as a whole. Unmarked numbers belong to inactive results. The source made the active and inactive calls. No stated cut-off is given here; in the data, active means growth inhibition above about 70%; inactive means the rest. Where a SMILES comes first, the peptide text is derived from it. The star is where a group is joined. Cbz = O=C(OCc1ccccc1)*

Assay [1] can be described thus: NCI Yeast Anticancer Drug Screen. Data for the rad50 strain (AID 155).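 Further: 0% = growth of vehicle-only cultures of the same strain.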 The settings on record: S. cerevisiae rad50 strain growth inhibition, stronger effect = higher value. In a few lines: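 Yeast carrying a defined DNA repair defect were exposed to test compounds, and growth was compared with vehicle-treated controls to give percent inhibition.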
Assay [2] is described as follows: NCI Yeast Anticancer Drug Screen. Data for the mec2-1 strain (AID 157). The settings on record: S. cerevisiae mec2-1 strain, stronger effect = higher value. In a few lines: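 Test agents were screened against the mec2-1 yeast strain, with defined DNA repair or cell cycle alteration. Growth was scored as inhibition against vehicle-only controls.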
Assay [3] can be described thus: NCI Yeast Anticancer Drug Screen. Data for the sgs1 mgt1 strain (AID 161).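 Further: 0% = growth of cultures given vehicle only.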 The settings on record: S. cerevisiae sgs1 mgt1 strain, stronger effect = higher value. In a few lines:
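Test agents were incubated with a DNA-repair-mutant yeast strain. Growth was then read and compared against vehicle-treated controls.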

Assay [4] in a line: NCI Yeast Anticancer Drug Screen. Data for the cln2 rad14 strain (AID 165).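 Further: 0% = growth equal to vehicle treated cultures.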 The settings on record: S. cerevisiae cln2 rad14 strain, stronger effect = higher value. Summed up: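 Growth of compound-exposed yeast (cln2 rad14 genotype) measured and expressed as inhibition relative to vehicle.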
Assay [5] can be described thus: NCI Yeast Anticancer Drug Screen. Data for the bub3 strain (AID 167). To be noted: S. cerevisiae bub3 mutant strain, stronger effect = higher value. Summed up: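 Compounds were applied to a genetically altered yeast strain carrying a cell-cycle control defect. Growth inhibition was scored against vehicle-treated controls.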
Assay [6] is described as follows: NCI Yeast Anticancer Drug Screen. Data for the mlh1 rad18 strain (AID 175). The settings on record: S. cerevisiae mlh1 rad18 strain growth inhibition, stronger effect = higher value. In a few lines:
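In this whole-cell yeast screen, a strain with altered DNA damage repair is challenged with compound, and its growth is measured against matched vehicle-treated controls.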

[7] abbreviates: at 5.0 µM (retest, dose inferred, filed as 0.5).
Where [8] appears, read: at 50.0 µM (retest, dose inferred, filed as 5.0).

For the molecule `C=COCCN1CCN(CCCN2c3ccccc3Sc3ccc(C(F)(F)F)cc32)CC1`, the growth inhibition was -4% in assay [1] (setting [7]); 99% (active) in assay [1] (setting [8]); 99.5% (active) in assay [1] (at 50.0 µM); -4% in assay [2] (setting [7]); 99% (active) in assay [2] (setting [8]); 99% (active) in assay [2] (at 50.0 µM). Further, the growth inhibition in assay [3] (setting [7]) was -1%; in assay [3] (setting [8]), 99% (active); in assay [3] (at 50.0 µM), 99.7% (active); in assay [4] (setting [7]), -2%; in assay [4] (setting [8]), 99% (active); in assay [4] (at 50.0 µM), 98.7% (active). The growth inhibition in assay [5] (setting [7]) is 1%; in assay [5] (setting [8]), 99% (active); in assay [5] (at 50.0 µM), 98.5% (active); in assay [6] (setting [7]), 1%; in assay [6] (setting [8]), 99% (active); in assay [6] (at 50.0 µM), 99.3% (active).
As for `O=C(/C=C(\OB(F)F)c1ccccc1)c1ccccc1`, the growth inhibition was -2% in assay [1] (setting [7]); -4% in assay [1] (setting [8]); 100% (active) in assay [1] (at 50.0 µM); -18% in assay [2] (setting [7]); -19% in assay [2] (setting [8]); 98.9% (active) in assay [2] (at 50.0 µM). The growth inhibition is -4% in assay [3] (setting [7]); 2% in assay [3] (setting [8]); 97.4% (active) in assay [3] (at 50.0 µM); -8% in assay [4] (setting [7]); 4% in assay [4] (setting [8]); 98.4% (active) in assay [4] (at 50.0 µM). The growth inhibition in assay [5] (setting [7]) is 2%; in assay [5] (setting [8]), -1%; in assay [5] (at 50.0 µM), 98.2% (active); in assay [6] (setting [7]), 1%; in assay [6] (setting [8]), -13%; in assay [6] (at 50.0 µM), 97.9% (active).
On to `CCOC(=O)CNC(=O)CNC(=O)CNC(=O)OCc1ccccc1` (Cbz-Gly-Gly-Gly-OEt), for which the growth inhibition was -9% in assay [1] (setting [7]); -3% in assay [1] (setting [8]); 7.6% in assay [1] (at 50.0 µM); -11% in assay [2] (setting [7]); -3% in assay [2] (setting [8]); -0.7% in assay [2] (at 50.0 µM). For the same molecule, the growth inhibition in assay [3] (setting [7]) was -7%; in assay [3] (setting [8]), 4%; in assay [3] (at 50.0 µM), -12.2%; in assay [4] (setting [7]), -62%; in assay [4] (setting [8]) it was -4%; in assay [4] (at 50.0 µM), 38.5%. The growth inhibition was -7% in assay [5] (setting [7]); 42% in assay [5] (setting [8]); 13.8% in assay [5] (at 50.0 µM); 1% in assay [6] (setting [7]); -13% in assay [6] (setting [8]); 14.2% in assay [6] (at 50.0 µM).
On to `CCc1cccc(CC)c1NC1=C(Cl)C(=O)c2ccccc2C1=O`, for which the growth inhibition was 99% (active) in assay [1] (setting [7]); 99% (active) in assay [1] (setting [8]); -21.1% in assay [1] (at 50.0 µM); 100% (active) in assay [2] (setting [7]); 99% (active) in assay [2] (setting [8]); 5% in assay [2] (at 50.0 µM). Besides, the growth inhibition in assay [3] (setting [7]) was 99% (active); in assay [3] (setting [8]), 99% (active); in assay [3] (at 50.0 µM), 14.5%; in assay [4] (setting [7]) it was 95% (active); in assay [4] (setting [8]), 98% (active); in assay [4] (at 50.0 µM) it was -26.9%. Besides, the growth inhibition in assay [5] (setting [7]) is 99% (active); in assay [5] (setting [8]), 98% (active); in assay [5] (at 50.0 µM), 5.15%; in assay [6] (setting [7]), 99% (active); in assay [6] (setting [8]), 98% (active); in assay [6] (at 50.0 µM), 19.1%.
On to `COC(=O)C(CCC(=O)Cc1ccccc1)N1C(=O)c2ccccc2C1=O` (configuration not stated), for which the growth inhibition was 6% in assay [1] (setting [7]); 67% in assay [1] (setting [8]); 70% in assay [1] (at 50.0 µM); 1% in assay [2] (setting [7]); 91% (active) in assay [2] (setting [8]); 56.9% in assay [2] (at 50.0 µM). The growth inhibition was 16% in assay [3] (setting [7]); 87% (active) in assay [3] (setting [8]); 81.6% (active) in assay [3] (at 50.0 µM); 10% in assay [4] (setting [7]); 43% in assay [4] (setting [8]); 1.4% in assay [4] (at 50.0 µM). In addition, the growth inhibition was 8% in assay [5] (setting [7]); 86% (active) in assay [5] (setting [8]); 76% (active) in assay [5] (at 50.0 µM); 16% in assay [6] (setting [7]); 89% (active) in assay [6] (setting [8]); 88% (active) in assay [6] (at 50.0 µM).
Regarding `CC(=O)OCC1OC(n2ncc3c(Sc4c([N+](=O)[O-])ncn4C)ncnc32)C(OC(C)=O)C1OC(C)=O` (configuration not stated), the growth inhibition in assay [1] (setting [7]) is 23%; in assay [1] (setting [8]), 99% (active); in assay [1] (at 50.0 µM), 99.3% (active); in assay [2] (setting [7]) it was 25%; in assay [2] (setting [8]), 100% (active); in assay [2] (at 50.0 µM), 99.4% (active). Moreover, the growth inhibition was 47% in assay [3] (setting [7]); 99% (active) in assay [3] (setting [8]); 99.5% (active) in assay [3] (at 50.0 µM); 2% in assay [4] (setting [7]); 99% (active) in assay [4] (setting [8]); 99.4% (active) in assay [4] (at 50.0 µM). Also, the growth inhibition in assay [5] (setting [7]) was 16%; in assay [5] (setting [8]), 99% (active); in assay [5] (at 50.0 µM), 99% (active); in assay [6] (setting [7]), 18%; in assay [6] (setting [8]) it was 99% (active); in assay [6] (at 50.0 µM), 98.8% (active).
On to `CCCCCCCC(=O)O[C@H]1[C@H]2[C@@H](CC1(C)C)C(=O)[C@]13O[C@H]1C(=O)[C@]1(CO1)[C@]23C`, for which the growth inhibition is 48% in assay [1] (setting [7]); 98% (active) in assay [1] (setting [8]); 91% (active) in assay [1] (at 50.0 µM); 47% in assay [2] (setting [7]); 98% (active) in assay [2] (setting [8]); 92.8% (active) in assay [2] (at 50.0 µM). Also, the growth inhibition is 65% in assay [3] (setting [7]); 98% (active) in assay [3] (setting [8]); 92.7% (active) in assay [3] (at 50.0 µM); 80% (active) in assay [4] (setting [7]); 98% (active) in assay [4] (setting [8]); 90.8% (active) in assay [4] (at 50.0 µM). For the same molecule, the growth inhibition in assay [5] (setting [7]) was 83% (active); in assay [5] (setting [8]) it was 97% (active); in assay [5] (at 50.0 µM) it was 90.4% (active); in assay [6] (setting [7]) it was 73% (active); in assay [6] (setting [8]), 97% (active); in assay [6] (at 50.0 µM), 91.5% (active).
As to `CCCC(C1=C(O)CC(C)CC1=O)C1=C(O)CC(C)CC1=O` (configuration not stated), the growth inhibition is -6% in assay [1] (setting [7]); -2% in assay [1] (setting [8]); -8.7% in assay [1] (at 50.0 µM); -5% in assay [2] (setting [7]); -4% in assay [2] (setting [8]); 0.4% in assay [2] (at 50.0 µM). Besides, the growth inhibition in assay [3] (setting [7]) is -4%; in assay [3] (setting [8]) it was 8%; in assay [3] (at 50.0 µM), -5.6%; in assay [4] (setting [7]) it was -34%; in assay [4] (setting [8]), 23%; in assay [4] (at 50.0 µM), -24.4%. Moreover, the growth inhibition in assay [5] (setting [7]) is -6%; in assay [5] (setting [8]) it was 19%; in assay [5] (at 50.0 µM), -7.2%; in assay [6] (setting [7]), 4%; in assay [6] (setting [8]) it was 28%; in assay [6] (at 50.0 µM), 0.45%.
As to `O=C(NNc1ccccc1)c1ccccc1Cl`, the growth inhibition was -3% in assay [1] (setting [7]); 93% (active) in assay [1] (setting [8]); 97.5% (active) in assay [1] (at 50.0 µM); 9% in assay [2] (setting [7]); 89% (active) in assay [2] (setting [8]); 92% (active) in assay [2] (at 50.0 µM). The growth inhibition in assay [3] (setting [7]) is 15%; in assay [3] (setting [8]) it was 91% (active); in assay [3] (at 50.0 µM), 96% (active); in assay [4] (setting [7]), -9%; in assay [4] (setting [8]) it was 89% (active); in assay [4] (at 50.0 µM), 93% (active). Also, the growth inhibition in assay [5] (setting [7]) was -14%; in assay [5] (setting [8]), 95% (active); in assay [5] (at 50.0 µM), 95.7% (active); in assay [6] (setting [7]), 13%; in assay [6] (setting [8]), 97% (active); in assay [6] (at 50.0 µM) it was 95.6% (active).

Values taken from PubChem BioAssay (NCI).
